The values below come from PubChem BioAssay (NCI).

Compounds without any hit were thinned out: in the full panel of roughly 83,000, 20% have a hit.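 A percent growth of 40 corresponds to 60% growth inhibition; 0 means no net growth; -100 means all cells died. Active threshold: below 10.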 Unmarked numbers belong to inactive results. Active and inactive are the calls of the source.

Some test systems named below: HCT-15 colon; HT29 colon; SNB-75 CNS; SNB-19 CNS; U251 CNS; PC-3 prostate; SK-MEL-5 melanoma; UACC-62 melanoma; LOX IMVI melanoma; SK-MEL-28 melanoma.
What all share (assay): NCI-60 one-dose screen, 48 h (100 = growth as untreated, 0 = no growth, -100 = all killed)
Settings in all cases: 10 µM unless noted

`CCc1ccc(C2=C/C(=C/c3ccc(Cl)cc3)C(=O)N2CCc2ccc(S(N)(=O)=O)cc2)cc1`: the growth in the assay with HCT-15 colon is 17.7%; with HT29 colon, 6.46% (active); in the assay on SNB-75 CNS, 52.5%; in the assay with SNB-19 CNS, 54.6%; in the assay with U251 CNS, 25.1%; in the assay with PC-3 prostate, 11.5%. Besides, the growth with SK-MEL-5 melanoma was 41.4%; with UACC-62 melanoma, 31.2%; with LOX IMVI melanoma it was 24.3%; in the assay with SK-MEL-28 melanoma, 38.2%.

With `COc1ccc(-c2[nH]c3ccccc3c2/C=C(\C#N)S(=O)(=O)c2ccccc2)cc1`, the growth was 24.6% in the assay with HCT-15 colon; 12.6% in the assay on HT29 colon; 33.1% in the assay with SNB-75 CNS; 30.3% in the assay with SNB-19 CNS; 24.2% in the assay on U251 CNS; 30.9% in the assay on PC-3 prostate. The growth was 12.5% in the assay on SK-MEL-5 melanoma, 22.6% with UACC-62 melanoma, 28.5% in the assay on LOX IMVI melanoma and 54.2% in the assay with SK-MEL-28 melanoma.

Take `COc1ccccc1NC(=O)COc1ccc(/C=C2/Oc3cc4occc4c(OC)c3C2=O)cc1OC`: the growth in the assay on HCT-15 colon was 104%; with HT29 colon, 113%; in the assay on SNB-75 CNS it was 114%; in the assay with SNB-19 CNS, 105%; in the assay on U251 CNS it was 102%; in the assay on PC-3 prostate, 92.2%. Besides, the growth in the assay with SK-MEL-5 melanoma is 86.3%; in the assay with UACC-62 melanoma, 91.6%; with LOX IMVI melanoma, 98.8%; with SK-MEL-28 melanoma, 111%.

With `C=C(C)[C@@H]1C/C=C(\COC(=O)[C@H](OC(C)=O)C(NC(=O)c2ccccc2)c2ccccc2)CC[C@H]2O[C@]2(C)CC/C=C(\C)CC1` (stereo not given in full), the growth with HCT-15 colon was 89% [5 µM]; with HT29 colon, 62.8% [5 µM]; in the assay on SNB-75 CNS it was 57.5% [5 µM]; with SNB-19 CNS, 80.2% [5 µM]; with U251 CNS, 71.4% [5 µM]; in the assay on PC-3 prostate, 32.1% [5 µM]. Moreover, the growth with SK-MEL-5 melanoma is 71.4% [5 µM]; in the assay with UACC-62 melanoma, 62.3% [5 µM]; in the assay with LOX IMVI melanoma, 72.9% [5 µM]; in the assay with SK-MEL-28 melanoma it was 77.1% [5 µM].

Regarding `O=C(O)c1cc2ccccc2cc1Nc1ccccc1`, the growth with HCT-15 colon is 99.4%; in the assay with HT29 colon, 117%; in the assay on SNB-75 CNS, 102%; with SNB-19 CNS it was 94.6%; in the assay on U251 CNS, 93.5%; with PC-3 prostate, 95.7%. In addition, the growth in the assay with SK-MEL-5 melanoma was 69.4%; in the assay with UACC-62 melanoma, 103%; in the assay with LOX IMVI melanoma it was 91.8%; in the assay on SK-MEL-28 melanoma, 107%.

Consider `O=C1C(Cl)=C(Nc2ccccc2)C(=O)C(Cl)=C1Nc1ccccc1`, for which the growth in the assay with HCT-15 colon was 109%; in the assay with HT29 colon, 112%; in the assay on SNB-75 CNS it was 113%; with SNB-19 CNS, 129%; with U251 CNS, 104%; with PC-3 prostate, 109%. Further, the growth with SK-MEL-5 melanoma was 112%; in the assay on UACC-62 melanoma it was 111%; in the assay with LOX IMVI melanoma it was 96.9%; in the assay with SK-MEL-28 melanoma, 119%.

Consider `O=C1/C(=C/c2cccc3cnccc23)Cc2cc(F)ccc21`, for which the growth with HCT-15 colon is 87.1%; in the assay on HT29 colon, 94.6%; in the assay on SNB-75 CNS it was 107%; in the assay on SNB-19 CNS, 102%; in the assay with U251 CNS, 95.8%; with PC-3 prostate, 79.2%. Also, the growth was 89.9% in the assay on SK-MEL-5 melanoma, 86.3% with UACC-62 melanoma, 93% in the assay with LOX IMVI melanoma and 109% with SK-MEL-28 melanoma.

In the case of `O=[N+]([O-])c1ccc(NS(=O)(=O)c2cc(Cl)ccc2Cl)c2ccccc12`, the growth with HCT-15 colon was 54.2%; in the assay with HT29 colon it was 59.4%; in the assay on SNB-75 CNS it was 60.6%; in the assay with SNB-19 CNS, 60.1%; in the assay on U251 CNS, 67.1%; in the assay on PC-3 prostate, 54.7%. The growth is 14% in the assay on SK-MEL-5 melanoma, 17.1% in the assay with UACC-62 melanoma, 56.4% with LOX IMVI melanoma and 35.4% with SK-MEL-28 melanoma.

`CS(=O)(=O)OCC(COS(C)(=O)=O)C(c1ccccc1)c1ccccc1`: the growth was 108% in the assay on HCT-15 colon; 100% in the assay on HT29 colon; 96.2% in the assay with SNB-75 CNS; 105% in the assay on SNB-19 CNS; 107% in the assay with U251 CNS; 97.2% in the assay with PC-3 prostate. Further, the growth with SK-MEL-5 melanoma is 107%; with UACC-62 melanoma it was 90.3%; in the assay with LOX IMVI melanoma, 99.7%; with SK-MEL-28 melanoma, 114%.

Regarding `O=c1[nH]ccc2nc(N3CCC(O)CC3)nc(Nc3cccc(C(F)(F)F)c3)c12`, the growth with HCT-15 colon is 49.9%; in the assay on HT29 colon, 71.6%; in the assay with SNB-75 CNS, 87.1%; with SNB-19 CNS, 98.9%; in the assay on U251 CNS, 55.2%; in the assay on PC-3 prostate, 30.6%. Further, the growth is -55.9% (active) in the assay on SK-MEL-5 melanoma, 32% with UACC-62 melanoma, 56.2% with LOX IMVI melanoma and 76.1% in the assay on SK-MEL-28 melanoma.

In the case of `COc1ccc(-c2ccc(NC(=O)Nc3cccc(C(F)(F)F)c3)c(C)n2)cc1`, the growth in the assay on HCT-15 colon is 40.9%; in the assay on HT29 colon it was 47.7%; in the assay on SNB-75 CNS, 77.6%; in the assay with SNB-19 CNS, 67.8%; in the assay on U251 CNS, 50.2%; with PC-3 prostate, 24.4%. Moreover, the growth with SK-MEL-5 melanoma was 41.6%; in the assay on UACC-62 melanoma it was 63.9%; in the assay with LOX IMVI melanoma, 47.7%; in the assay on SK-MEL-28 melanoma it was 69.3%.

With `CC/C(=C(\CC)c1ccc(OCCN(CC)CC)cc1)c1ccc(OCCN(CC)CC)cc1`, the growth in the assay with HCT-15 colon was 6.7% (active); with HT29 colon it was -0.437% (active); with SNB-75 CNS it was 39.1%; in the assay on SNB-19 CNS it was 62.5%; in the assay with U251 CNS, 24.6%; with PC-3 prostate it was 29%. For the same molecule, the growth was -96.4% (active) in the assay on SK-MEL-5 melanoma, 10.9% in the assay on UACC-62 melanoma, -5.77% (active) in the assay with LOX IMVI melanoma and -40.5% (active) with SK-MEL-28 melanoma.

On to `O=C(NOC1OC(CO)C(O)C(O)C1O)Nc1ccccc1` (stereo not given), for which the growth is 109% in the assay on HCT-15 colon; 105% in the assay on HT29 colon; 105% with SNB-75 CNS; 100% in the assay with SNB-19 CNS; 102% with U251 CNS; 93.2% in the assay with PC-3 prostate. The growth is 104% with SK-MEL-5 melanoma, 93.7% in the assay on UACC-62 melanoma, 96.7% in the assay on LOX IMVI melanoma and 117% in the assay with SK-MEL-28 melanoma.

Turning to `Nc1nccc2c1ccn2-c1ccc(NC(=O)Nc2cccc(C(F)(F)F)c2)cc1`, the growth is 90% in the assay on HCT-15 colon; 96.1% with HT29 colon; 89% in the assay on SNB-75 CNS; 104% in the assay on SNB-19 CNS; 80.5% with U251 CNS; 70.5% in the assay on PC-3 prostate. Moreover, the growth is 93.5% in the assay on SK-MEL-5 melanoma, 91.1% in the assay on UACC-62 melanoma, 87.6% with LOX IMVI melanoma and 101% in the assay on SK-MEL-28 melanoma.
